PubChem BioAssay (Tox21)
Results filed as inconclusive are left out. The source made the active and inactive calls. Unless noted, the call rests on the fitted dose curve; in most records, active means well fitted curve in the direction sought with a large enough effect in the repeat runs; inconclusive means weak or mixed curves; inactive means no such curve, though single readings can be large; an effect the other way counts as inactive or inconclusive.

Tests used:
[1] = qHTS assay to identify small molecule agonists of the androgen receptor (AR) signaling pathway in the presence of an antagonist - cell viability counter screen (AID 1259379); conditions: MDA-kb2 viability, CellTiter-Fluor, 16 h; series mostly up to 92.4 µM;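 further: MDA-kb2 human breast cancer cells carrying an MMTV luciferase reporter; nearly all actives have a fitted effect of over 25% in size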
Outline: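 MDA-kb2 cells (MMTV-luciferase, AR/GR), 3,000/well, 5 h attachment, then 3.0 µM nilutamide (final) and compounds at 15 concentrations. Viability by CellTiter-Fluor fluorescence after 16 h at 37 °C, 0% CO2, in the reporter wells.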

[2] = qHTS assay to identify small molecule agonists of the estrogen receptor beta (ER-beta) signaling pathway - cell viability counter screen (AID 1259380); conditions: ER-beta-bla HEK293T viability, CellTiter-Glo luminescence, 16 h; series mostly up to 92.4 µM; further: nearly all actives have a fitted effect of over 30% in size
Outline: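 ER-beta-UAS-bla HEK293T cells in medium with 2% charcoal-stripped FBS, pre-incubated 6 hr, then treated 16 hr at 37C. Cytotoxicity read in the same wells by CellTiter-Glo luminescence after 30 min at room temperature.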

[3] = qHTS assay to identify small molecule antagonists of the estrogen receptor beta (ER-beta) signaling pathway - cell viability counter screen (AID 1259382); conditions: ER-beta-UAS-bla HEK293T viability, CellTiter-Glo luminescence, 16 h; series mostly up to 92.4 µM;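 further: HEK293T cells carrying ER-beta-UAS-bla reporter stimulated with estradiol; nearly all actives have a fitted effect of over 55% in size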
Outline: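 ER-beta-UAS-bla HEK293T cells in 2% charcoal-stripped FBS medium, treated with compound plus 1 nM 17-beta-estradiol for 16 h at 37C. Viability read by CellTiter-Glo luminescence after 30 min at room temperature in the same wells.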

[4] = qHTS assay to identify small molecule agonists of the estrogen receptor alpha (ER-alpha) signaling pathway in the presence of an antagonist - cell viability counter screen (AID 1259386); conditions: VM7Luc4E2 viability, CellTiter-Fluor fluorescence, 22 h; series mostly up to 92.4 µM;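 further: cells exposed to compounds for 22 h at 37 °C before the viability read; nearly all actives have a fitted effect of over 30% in size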
Outline: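 Cell viability in VM7Luc4E2 cells (endogenous full-length ER-alpha) measured by CellTiter-Fluor fluorescence in the same wells as the luciferase screen. Cells pre-cultured 5 days in charcoal-stripped serum, then treated 22 h with compounds at 15 concentrations plus 10.0nM ICI-182,780.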

[5] = biological target: Progesterone receptor (Homo sapiens) (UniProt P06401); assay: qHTS assay to identify small molecule agonists of the progesterone receptor (PR) signaling pathway (AID 1346784; calls by dose curve; further: nearly all actives have a fitted effect of over 30% in size); conditions: PR-UAS-bla HEK293T, beta-lactamase FRET ratio, 16 h; series mostly up to 92.4 µM
Outline: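 Beta-lactamase reporter read-out: after 16 hr compound treatment at 37C and a further 2 hr at room temperature with LiveBLAzer B/G FRET substrate, fluorescence was measured in PR-UAS-bla HEK 293T cells grown in 2% charcoal-stripped serum.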

[6] = biological target: Progesterone receptor (Homo sapiens) (UniProt P06401); assay: qHTS assay to identify small molecule antagonists of the progesterone receptor (PR) signaling pathway (AID 1346795; active means well fitted inhibition curve with a large enough effect in the signal ratio in the repeat runs, not every such curve was filed as active; the % refers to the signal ratio); conditions: PR-UAS-bla HEK293T, beta-lactamase FRET ratio, 16 h; series mostly up to 92.4 µM
Outline: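 Read-out is fluorescence from the LiveBLAzer B/G FRET substrate, cleaved by a UAS-controlled beta-lactamase in PR-UAS-bla HEK293T cells after 16 hr exposure to compound plus 1 nM promegestone (final), followed by 2 hr at room temperature.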

[7] = qHTS assay to identify small molecule antagonists of the progesterone receptor (PR) signaling pathway - cell viability counter screen (AID 1346798); conditions: PR-UAS-bla HEK293T viability, CellTiter-Glo luminescence, 16 h; series mostly up to 92.4 µM;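 further: HEK293T PR-UAS-bla cells stimulated with the agonist R5020; nearly all actives have a fitted effect of over 50% in size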
Outline: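 HEK293T PR-UAS-bla, 2% charcoal-stripped FBS; 4 hr pre-plate; cpd + R5020, 16 h 37C; LiveBLAzer read first; then CellTiter-Glo 30 min RT, luminescence.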

[8] = qHTS assay to identify small molecule agonists of the progesterone receptor (PR) signaling pathway - cell viability counter screen (AID 1346799; calls by dose curve; further: nearly all actives have a fitted effect of over 45% in size); conditions: PR-UAS-bla HEK293T viability, CellTiter-Glo luminescence, 16 h; series mostly up to 92.4 µM
Outline: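 Luminescence from CellTiter-Glo, added after the beta-lactamase FRET read in the same wells, gave cytotoxicity in PR-UAS-bla HEK293T cells treated with compounds for 16 hr at 37C.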

[9] = qHTS assay to identify small molecule antagonists of the TGF-beta/Smad signaling pathway - cell viability counter screen (AID 1346824); conditions: SBE-bla HEK293T viability, CellTiter-Glo luminescence; series mostly up to 76.8 µM; further: nearly all actives have a fitted effect of over 50% in size
Outline: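 Cytotoxicity counter-screen run in the same wells as the beta-lactamase Smad reporter read: CellTiter-Glo luminescence after 30 min at room temperature. HEK 293T SBE-bla cells had 5 hr compound exposure at 37 C with TGF-beta1 (0.25 ng/mL stock).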

[10] = qHTS assay to identify small molecule agonists of the TGF-beta/Smad signaling pathway - cell viability counter screen (AID 1346829); conditions: SBE-bla HEK293T viability, CellTiter-Glo luminescence, 5 h; series mostly up to 76.8 µM; further: top concentration of the series differs between compounds; nearly all actives have a fitted effect of over 45% in size
Outline: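 SBE-bla HEK 293T cells plated overnight, compound exposure 5 hr at 37 C. Viability read in the same wells by CellTiter-Glo luminescence after 30 min at room temperature, following the beta-lactamase read.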

[11] = qHTS assay to identify small molecule agonists of the TGF-beta/Smad signaling pathway (AID 1346859; active means well fitted activation curve with a large enough effect in the signal ratio in the repeat runs, not every such curve was filed as active; the % refers to the signal ratio); conditions: SBE-bla HEK293T, TGF-beta/Smad beta-lactamase reporter, 5 h; series mostly up to 76.8 µM
Outline: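 SBE-bla HEK 293T, 4,000 cells/well, plated o/n; cpd in DMSO, 5 hr, 37 C/5% CO2; B/G FRET substrate 2 hr RT; ex 405, em 460/530 nm.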

[12] = Human pregnane X receptor (PXR) small molecule agonists, qHTS cell viability counter screen (AID 1346977); conditions: PXR-Luc HepG2 viability, CellTiter-Fluor, 24 h; series mostly up to 92.4 µM; further: nearly all actives have a fitted effect of over 50% in size
Outline: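 PXR-Luc HepG2, 2,000 cells/well, 5% charcoal-stripped FBS; 5hr settle; cpd 24hr, 37C/5% CO2; CellTiter-Fluor at 23hr, read 1hr later (fluorescence).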

[13] = Caspase-3/7 induction in HepG2 cells by small molecules, qHTS assay (AID 1346978); conditions: HepG2 caspase-3/7 activation, Caspase-Glo luminescence, 17 h; series mostly up to 92.4 µM; further: nearly all actives have a fitted effect of over 15% in size
Outline: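 Caspase-3/7 induction was measured by Caspase-Glo 3/7 luminescence (30 min, room temperature) after a 17 hr compound exposure of wild-type HepG2 cells seeded at 2,000 per well and pre-incubated 5 hr.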

[14] = Caspase-3/7 induction in CHO-K1 cells by small molecules, qHTS cell viability counter screen (AID 1346979); conditions: CellTiter-Fluor fluorescence, 17 h; series mostly up to 92.4 µM; further: nearly all actives have a fitted effect of over 35% in size
Outline: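 Cells (CHO-K1, wild type) are plated at 1,500 per well and incubated 5hr. Test compounds in DMSO are then pinned in, followed by 16hr at 37C and 5% CO2. Viability is read by CellTiter-Fluor fluorescence after 1hr.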

[15] = biological target: Thyrotropin-releasing hormone receptor (Homo sapiens) (UniProt P34981); assay: qHTS assay to identify small molecule antagonists of the thyrotropin-releasing hormone receptor (TRHR) signaling pathway (AID 1346877; active means well fitted inhibition curve with a large enough effect in the repeat runs, not every such curve was filed as active); conditions: TRHR-HEK293, TRH-induced calcium fluorescence, antagonist mode; series mostly up to 51.3 µM
Outline: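 TRHR-expressing HEK293 cells loaded with calcium dye for 2 h at 37 C; compounds pre-incubated 5 min at room temperature before TRH challenge at 1 nM final. Intracellular calcium fluorescence read kinetically for 3 min; 15 concentrations in triplicate.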

[16] = biological target: Thyrotropin-releasing hormone receptor (Homo sapiens) (UniProt P34981); assay: qHTS assay to identify small molecule agonists of the thyrotropin-releasing hormone receptor (TRHR) signaling pathway (AID 1346891; calls by dose curve); conditions: TRHR-HEK293 calcium fluorescence, agonist mode; series mostly up to 57.6 µM
Outline: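 Intracellular calcium rise, read as fluorescence every second for 3 min, served as the agonist signal in dye-loaded HEK293 cells expressing TRHR; each compound ran at 15 concentrations in triplicate.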

[17] = qHTS assay to identify small molecule agonists or antagonists of the thyroid stimulating hormone receptor (TSHR) signaling pathway - wild type cell line counter screen (AID 1259384; calls by dose curve); conditions: HEK293 wild type, cAMP HTRF counter-screen; series mostly up to 92.4 µM
Outline: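 Counter screen in untransfected Hek293: compounds (15-point titration, triplicate) plus phosphodiesterase inhibitor Ro20-1724 added after 18 h plating; 30 min RT. Intracellular cAMP via competitive d2/cryptate immunoassay, 1 h incubation.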

[18] = biological target: Thyrotropin receptor (Homo sapiens) (UniProt P16473); assay: qHTS assay to identify small molecule antagonists of the thyroid stimulating hormone receptor (TSHR) signaling pathway (AID 1259385; calls by dose curve; further: nearly all actives have a fitted effect of over 20% in size); conditions: TSHR-HEK293 cAMP HTRF, TSH-stimulated antagonist mode; series mostly up to 92.4 µM
Outline: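 Antagonist mode: compound-treated TSHR-expressing HEK293 cells were stimulated with 1.5 ng/mL TSH (final) in presence of Ro20-1724 for 30 min at RT. HTRF cAMP detection after 1 h; each compound tested at 15 concentrations, triplicate.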

Measured: Potency

Progesterone receptor (Homo sapiens), sequence (P06401 whole entry, looked up): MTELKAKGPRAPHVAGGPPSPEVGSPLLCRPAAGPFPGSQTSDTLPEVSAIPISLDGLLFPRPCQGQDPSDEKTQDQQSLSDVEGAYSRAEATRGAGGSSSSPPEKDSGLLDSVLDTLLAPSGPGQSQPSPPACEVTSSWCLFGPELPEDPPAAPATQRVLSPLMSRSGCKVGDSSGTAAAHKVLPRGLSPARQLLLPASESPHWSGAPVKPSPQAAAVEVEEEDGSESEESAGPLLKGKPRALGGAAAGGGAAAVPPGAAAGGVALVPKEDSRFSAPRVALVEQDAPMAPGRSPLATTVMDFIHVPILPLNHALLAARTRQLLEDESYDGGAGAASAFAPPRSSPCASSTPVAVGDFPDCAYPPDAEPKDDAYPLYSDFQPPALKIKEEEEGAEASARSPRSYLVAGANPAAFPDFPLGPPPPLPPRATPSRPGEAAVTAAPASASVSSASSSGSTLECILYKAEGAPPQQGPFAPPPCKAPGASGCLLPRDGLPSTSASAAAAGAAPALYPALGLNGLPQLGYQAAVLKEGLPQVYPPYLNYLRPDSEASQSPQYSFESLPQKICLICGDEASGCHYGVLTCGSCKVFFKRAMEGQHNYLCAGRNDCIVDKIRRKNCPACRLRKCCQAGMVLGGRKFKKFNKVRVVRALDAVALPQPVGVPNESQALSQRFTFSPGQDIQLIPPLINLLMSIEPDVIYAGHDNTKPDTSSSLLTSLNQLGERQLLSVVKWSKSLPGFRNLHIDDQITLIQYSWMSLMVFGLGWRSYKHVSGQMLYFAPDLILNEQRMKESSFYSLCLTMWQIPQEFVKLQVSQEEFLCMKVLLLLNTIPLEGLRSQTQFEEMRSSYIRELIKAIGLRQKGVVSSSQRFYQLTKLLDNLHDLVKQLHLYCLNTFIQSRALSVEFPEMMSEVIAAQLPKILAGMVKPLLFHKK
Thyrotropin receptor (Homo sapiens), sequence (P16473 whole entry, looked up): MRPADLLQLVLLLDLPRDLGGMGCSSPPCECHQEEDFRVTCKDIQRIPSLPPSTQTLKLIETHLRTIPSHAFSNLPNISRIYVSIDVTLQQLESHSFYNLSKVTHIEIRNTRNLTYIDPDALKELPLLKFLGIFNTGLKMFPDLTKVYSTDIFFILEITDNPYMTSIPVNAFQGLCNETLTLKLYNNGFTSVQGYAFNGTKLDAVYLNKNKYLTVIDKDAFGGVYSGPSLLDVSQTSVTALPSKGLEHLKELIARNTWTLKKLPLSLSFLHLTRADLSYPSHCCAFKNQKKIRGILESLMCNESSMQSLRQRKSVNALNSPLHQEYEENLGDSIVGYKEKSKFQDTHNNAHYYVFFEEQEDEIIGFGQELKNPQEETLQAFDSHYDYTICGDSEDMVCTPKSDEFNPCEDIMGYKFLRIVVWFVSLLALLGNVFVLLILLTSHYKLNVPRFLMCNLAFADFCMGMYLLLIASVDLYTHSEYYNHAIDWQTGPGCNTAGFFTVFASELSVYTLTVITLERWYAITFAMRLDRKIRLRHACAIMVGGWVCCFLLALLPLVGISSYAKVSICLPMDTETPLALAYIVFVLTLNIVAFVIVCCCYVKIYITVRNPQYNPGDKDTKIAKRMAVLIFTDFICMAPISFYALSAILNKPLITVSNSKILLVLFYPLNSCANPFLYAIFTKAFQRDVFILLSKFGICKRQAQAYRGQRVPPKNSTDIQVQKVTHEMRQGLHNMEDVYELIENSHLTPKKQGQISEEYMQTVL
Thyrotropin-releasing hormone receptor (Homo sapiens), sequence (P34981 whole entry, looked up): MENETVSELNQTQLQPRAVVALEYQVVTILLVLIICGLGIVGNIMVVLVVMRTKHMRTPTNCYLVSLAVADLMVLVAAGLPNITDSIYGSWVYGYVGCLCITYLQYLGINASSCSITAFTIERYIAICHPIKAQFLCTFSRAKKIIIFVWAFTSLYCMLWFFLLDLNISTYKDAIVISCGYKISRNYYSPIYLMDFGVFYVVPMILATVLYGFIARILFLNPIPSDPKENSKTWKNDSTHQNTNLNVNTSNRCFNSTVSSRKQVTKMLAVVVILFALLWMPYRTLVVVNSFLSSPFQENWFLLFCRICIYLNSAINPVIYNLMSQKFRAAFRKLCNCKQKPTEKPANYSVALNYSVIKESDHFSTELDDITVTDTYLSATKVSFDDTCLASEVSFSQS

CCCCn1cc[n+](C)c1C
not listed: [15] | [16] | [17] | [18]
inactive: all other assays above

O=c1[nH]c(=O)n(Cl)c(=O)n1Cl
not listed: [17] | [18]
inactive: all other assays above

CCC[N+]1(C)CCCC1
not listed: [4] | [15] | [16] | [17] | [18]
inactive: all other assays above

O=[N+]([O-])O
inactive: [1] | [2] | [3] | [17] | [18] | [5] | [6] | [7] | [8] | [9] | [9] | [10] | [11] | [12] | [13] | [14]

O=C(O)C(Cl)(Cl)Cl
not listed: [4]
inactive: all other assays above

N#CS
not listed: [17] | [18]
inactive: all other assays above

O=S(=O)(O)O
not listed: [5] | [6] | [15] | [16] | [17] | [18]
inactive: all other assays above
